This is an account of results in ChEMBL document CHEMBL2218924, “A broad activity screen in support of a chemogenomic map for kinase signalling research and drug discovery” (Biochem J, 2013).

Broadly, the residual activity is the signal under treatment as a percentage of the control signal.

Assay [1] concerns the target T1, Ephrin type-A receptor 3 (Homo sapiens) (UniProt P29320).
T1 sequence (whole entry): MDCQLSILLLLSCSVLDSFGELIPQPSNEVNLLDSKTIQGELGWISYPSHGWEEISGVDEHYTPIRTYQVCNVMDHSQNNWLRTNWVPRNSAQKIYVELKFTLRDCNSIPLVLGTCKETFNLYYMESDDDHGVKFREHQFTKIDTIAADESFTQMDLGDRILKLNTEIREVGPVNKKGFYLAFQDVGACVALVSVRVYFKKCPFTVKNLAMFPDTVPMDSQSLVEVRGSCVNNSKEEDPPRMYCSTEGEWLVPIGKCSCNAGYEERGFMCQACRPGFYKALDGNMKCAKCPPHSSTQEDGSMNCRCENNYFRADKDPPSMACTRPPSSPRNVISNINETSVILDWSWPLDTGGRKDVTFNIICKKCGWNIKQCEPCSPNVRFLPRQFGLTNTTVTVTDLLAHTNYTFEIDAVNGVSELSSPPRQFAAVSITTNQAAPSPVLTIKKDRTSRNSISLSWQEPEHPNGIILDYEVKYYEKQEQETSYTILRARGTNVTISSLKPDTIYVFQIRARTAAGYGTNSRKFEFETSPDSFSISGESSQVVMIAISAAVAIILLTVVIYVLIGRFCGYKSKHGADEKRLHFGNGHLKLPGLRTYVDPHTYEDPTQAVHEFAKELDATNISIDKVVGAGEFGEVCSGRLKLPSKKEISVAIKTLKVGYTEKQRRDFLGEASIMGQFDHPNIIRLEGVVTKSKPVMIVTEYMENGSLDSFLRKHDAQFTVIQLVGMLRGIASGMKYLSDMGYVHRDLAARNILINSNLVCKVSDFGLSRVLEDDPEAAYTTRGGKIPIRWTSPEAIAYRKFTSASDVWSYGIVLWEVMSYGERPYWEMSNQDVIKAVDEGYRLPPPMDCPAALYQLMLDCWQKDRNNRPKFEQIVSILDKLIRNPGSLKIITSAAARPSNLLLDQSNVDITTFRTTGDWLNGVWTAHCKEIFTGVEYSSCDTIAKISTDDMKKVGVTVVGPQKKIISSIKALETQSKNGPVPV
To be noted: at 10 µM.

In assay [2] the target is Ephrin type-A receptor 4 (Homo sapiens) (UniProt P54764). The following applies: at 1 µM.
Ephrin type-A receptor 4 (Homo sapiens), sequence (P54764 whole entry): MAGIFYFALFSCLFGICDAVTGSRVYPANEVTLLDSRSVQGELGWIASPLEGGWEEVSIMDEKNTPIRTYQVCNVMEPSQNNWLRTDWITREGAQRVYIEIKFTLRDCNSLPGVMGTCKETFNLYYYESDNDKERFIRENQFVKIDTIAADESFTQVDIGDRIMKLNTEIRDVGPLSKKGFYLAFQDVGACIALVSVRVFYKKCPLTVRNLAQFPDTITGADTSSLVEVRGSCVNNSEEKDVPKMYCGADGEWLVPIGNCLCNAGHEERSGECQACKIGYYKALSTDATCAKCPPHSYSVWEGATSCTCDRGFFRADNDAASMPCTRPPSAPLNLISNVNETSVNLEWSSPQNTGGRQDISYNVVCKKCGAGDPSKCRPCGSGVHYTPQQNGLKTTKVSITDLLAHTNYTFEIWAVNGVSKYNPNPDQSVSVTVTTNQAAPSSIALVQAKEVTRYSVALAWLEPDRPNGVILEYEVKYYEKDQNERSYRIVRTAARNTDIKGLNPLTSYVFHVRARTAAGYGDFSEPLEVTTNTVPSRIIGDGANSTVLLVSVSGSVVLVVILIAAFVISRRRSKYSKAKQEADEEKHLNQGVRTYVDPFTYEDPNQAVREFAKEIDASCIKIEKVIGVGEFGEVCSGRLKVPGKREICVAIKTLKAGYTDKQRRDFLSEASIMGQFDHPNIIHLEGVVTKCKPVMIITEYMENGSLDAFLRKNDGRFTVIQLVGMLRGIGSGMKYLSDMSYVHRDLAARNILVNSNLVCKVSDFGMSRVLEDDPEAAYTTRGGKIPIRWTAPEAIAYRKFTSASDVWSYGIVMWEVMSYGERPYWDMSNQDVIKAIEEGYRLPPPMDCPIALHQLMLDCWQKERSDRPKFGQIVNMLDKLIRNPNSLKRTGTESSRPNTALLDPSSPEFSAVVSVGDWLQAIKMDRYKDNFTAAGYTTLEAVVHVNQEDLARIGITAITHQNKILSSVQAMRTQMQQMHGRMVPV
Assay [3] shares this target. To be noted: at 10 µM.
Assay [4] addresses Ephrin type-A receptor 5 (Homo sapiens) (UniProt P54756). The following applies: at 1 µM.
For assay [5] the target is unchanged. The following applies: at 10 µM.
The target in assay [6] is Ephrin type-A receptor 7 (Homo sapiens) (UniProt Q15375). To be noted: at 1 µM.
Ephrin type-A receptor 7 (Homo sapiens), sequence (Q15375 28-998 limits assumed): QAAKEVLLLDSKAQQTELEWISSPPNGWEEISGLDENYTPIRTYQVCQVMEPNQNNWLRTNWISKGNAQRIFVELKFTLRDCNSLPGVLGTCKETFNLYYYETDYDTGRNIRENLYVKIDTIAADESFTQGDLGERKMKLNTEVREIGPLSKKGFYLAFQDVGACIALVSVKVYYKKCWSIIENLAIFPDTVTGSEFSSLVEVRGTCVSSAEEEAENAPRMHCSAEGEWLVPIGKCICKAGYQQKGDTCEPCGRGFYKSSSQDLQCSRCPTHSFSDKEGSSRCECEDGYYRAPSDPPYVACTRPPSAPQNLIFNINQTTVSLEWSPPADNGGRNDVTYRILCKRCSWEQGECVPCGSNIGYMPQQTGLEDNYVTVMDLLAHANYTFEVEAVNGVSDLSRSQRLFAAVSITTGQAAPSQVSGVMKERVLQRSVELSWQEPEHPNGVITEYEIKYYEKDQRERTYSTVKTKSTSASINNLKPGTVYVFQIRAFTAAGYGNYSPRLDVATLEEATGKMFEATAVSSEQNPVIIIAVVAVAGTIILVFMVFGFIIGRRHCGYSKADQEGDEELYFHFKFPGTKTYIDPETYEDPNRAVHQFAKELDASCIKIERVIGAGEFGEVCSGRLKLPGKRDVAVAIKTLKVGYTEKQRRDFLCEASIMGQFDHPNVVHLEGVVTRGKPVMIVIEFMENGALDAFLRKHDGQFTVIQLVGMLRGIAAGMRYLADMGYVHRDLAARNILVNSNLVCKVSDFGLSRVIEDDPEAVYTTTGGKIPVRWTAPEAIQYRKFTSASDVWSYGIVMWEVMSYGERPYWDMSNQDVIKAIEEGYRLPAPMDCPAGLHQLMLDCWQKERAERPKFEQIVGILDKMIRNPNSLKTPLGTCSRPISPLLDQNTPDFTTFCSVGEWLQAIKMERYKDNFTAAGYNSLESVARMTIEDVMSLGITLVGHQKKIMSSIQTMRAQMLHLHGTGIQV
The target is the same in assay [7]. The following applies: at 10 µM.
Assay [8] addresses T2, Ephrin type-A receptor 8 (Homo sapiens) (UniProt P29322).
T2 sequence (whole entry): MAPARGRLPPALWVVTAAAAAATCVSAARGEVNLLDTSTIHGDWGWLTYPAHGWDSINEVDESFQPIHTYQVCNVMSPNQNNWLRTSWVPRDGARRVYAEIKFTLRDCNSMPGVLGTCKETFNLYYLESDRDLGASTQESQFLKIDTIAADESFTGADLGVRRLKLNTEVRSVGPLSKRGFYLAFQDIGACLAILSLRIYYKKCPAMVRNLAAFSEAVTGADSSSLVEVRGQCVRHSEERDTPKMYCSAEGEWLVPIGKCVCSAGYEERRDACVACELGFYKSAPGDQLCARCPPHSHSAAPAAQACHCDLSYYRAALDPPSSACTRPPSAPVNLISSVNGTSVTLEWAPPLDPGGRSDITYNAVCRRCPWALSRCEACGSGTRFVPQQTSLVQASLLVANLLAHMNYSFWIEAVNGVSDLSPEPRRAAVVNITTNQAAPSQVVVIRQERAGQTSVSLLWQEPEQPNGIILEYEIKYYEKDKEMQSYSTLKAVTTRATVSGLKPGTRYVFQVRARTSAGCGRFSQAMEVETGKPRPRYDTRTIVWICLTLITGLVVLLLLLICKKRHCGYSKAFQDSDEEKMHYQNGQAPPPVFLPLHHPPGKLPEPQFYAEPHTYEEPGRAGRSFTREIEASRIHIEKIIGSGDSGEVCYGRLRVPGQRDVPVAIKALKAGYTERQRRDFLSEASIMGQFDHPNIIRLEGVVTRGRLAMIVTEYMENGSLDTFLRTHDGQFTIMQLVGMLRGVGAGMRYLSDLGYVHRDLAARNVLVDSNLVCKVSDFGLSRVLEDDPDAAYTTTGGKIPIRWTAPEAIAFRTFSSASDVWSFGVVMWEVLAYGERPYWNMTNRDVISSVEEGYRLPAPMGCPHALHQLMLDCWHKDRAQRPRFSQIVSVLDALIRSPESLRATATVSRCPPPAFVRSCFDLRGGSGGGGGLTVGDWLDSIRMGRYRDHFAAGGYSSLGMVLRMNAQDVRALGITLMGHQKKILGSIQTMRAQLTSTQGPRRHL
To be noted: at 1 µM.

In assay [9] the target is T2, Ephrin type-A receptor 8 (Homo sapiens). The following applies: at 10 µM.
Assay [10] concerns the target T3, Ephrin type-B receptor 1 (Homo sapiens) (UniProt P54762).
T3 sequence (whole entry): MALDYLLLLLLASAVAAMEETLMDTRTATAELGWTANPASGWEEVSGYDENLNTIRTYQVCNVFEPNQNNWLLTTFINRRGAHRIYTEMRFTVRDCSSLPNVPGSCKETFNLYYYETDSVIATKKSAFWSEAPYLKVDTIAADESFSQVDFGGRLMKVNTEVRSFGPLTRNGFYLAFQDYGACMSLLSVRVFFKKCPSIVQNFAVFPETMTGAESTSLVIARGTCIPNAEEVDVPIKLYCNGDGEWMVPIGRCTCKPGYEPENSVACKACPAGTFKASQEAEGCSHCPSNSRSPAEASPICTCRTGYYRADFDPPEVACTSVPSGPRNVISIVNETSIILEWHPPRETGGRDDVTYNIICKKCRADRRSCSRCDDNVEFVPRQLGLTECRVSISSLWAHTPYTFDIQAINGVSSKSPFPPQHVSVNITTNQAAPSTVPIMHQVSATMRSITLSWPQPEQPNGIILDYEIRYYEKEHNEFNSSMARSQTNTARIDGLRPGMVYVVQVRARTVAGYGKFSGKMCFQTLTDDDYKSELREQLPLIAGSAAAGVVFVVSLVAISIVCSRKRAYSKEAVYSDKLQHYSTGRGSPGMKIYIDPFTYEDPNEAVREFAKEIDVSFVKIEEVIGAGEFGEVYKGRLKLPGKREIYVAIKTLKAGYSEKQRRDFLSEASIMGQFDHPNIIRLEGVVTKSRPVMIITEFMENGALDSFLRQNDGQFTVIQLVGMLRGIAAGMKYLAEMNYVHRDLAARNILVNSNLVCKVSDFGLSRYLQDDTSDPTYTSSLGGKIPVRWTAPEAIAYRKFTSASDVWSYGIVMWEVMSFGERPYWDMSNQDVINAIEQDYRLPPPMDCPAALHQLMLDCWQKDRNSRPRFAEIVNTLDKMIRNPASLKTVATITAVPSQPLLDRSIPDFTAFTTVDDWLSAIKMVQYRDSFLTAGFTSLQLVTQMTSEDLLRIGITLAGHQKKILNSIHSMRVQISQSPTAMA
To be noted: at 1 µM.

SMILES strings stand for the structures.

Ephrin type-A receptor 5 (Homo sapiens), sequence (P54756 whole entry): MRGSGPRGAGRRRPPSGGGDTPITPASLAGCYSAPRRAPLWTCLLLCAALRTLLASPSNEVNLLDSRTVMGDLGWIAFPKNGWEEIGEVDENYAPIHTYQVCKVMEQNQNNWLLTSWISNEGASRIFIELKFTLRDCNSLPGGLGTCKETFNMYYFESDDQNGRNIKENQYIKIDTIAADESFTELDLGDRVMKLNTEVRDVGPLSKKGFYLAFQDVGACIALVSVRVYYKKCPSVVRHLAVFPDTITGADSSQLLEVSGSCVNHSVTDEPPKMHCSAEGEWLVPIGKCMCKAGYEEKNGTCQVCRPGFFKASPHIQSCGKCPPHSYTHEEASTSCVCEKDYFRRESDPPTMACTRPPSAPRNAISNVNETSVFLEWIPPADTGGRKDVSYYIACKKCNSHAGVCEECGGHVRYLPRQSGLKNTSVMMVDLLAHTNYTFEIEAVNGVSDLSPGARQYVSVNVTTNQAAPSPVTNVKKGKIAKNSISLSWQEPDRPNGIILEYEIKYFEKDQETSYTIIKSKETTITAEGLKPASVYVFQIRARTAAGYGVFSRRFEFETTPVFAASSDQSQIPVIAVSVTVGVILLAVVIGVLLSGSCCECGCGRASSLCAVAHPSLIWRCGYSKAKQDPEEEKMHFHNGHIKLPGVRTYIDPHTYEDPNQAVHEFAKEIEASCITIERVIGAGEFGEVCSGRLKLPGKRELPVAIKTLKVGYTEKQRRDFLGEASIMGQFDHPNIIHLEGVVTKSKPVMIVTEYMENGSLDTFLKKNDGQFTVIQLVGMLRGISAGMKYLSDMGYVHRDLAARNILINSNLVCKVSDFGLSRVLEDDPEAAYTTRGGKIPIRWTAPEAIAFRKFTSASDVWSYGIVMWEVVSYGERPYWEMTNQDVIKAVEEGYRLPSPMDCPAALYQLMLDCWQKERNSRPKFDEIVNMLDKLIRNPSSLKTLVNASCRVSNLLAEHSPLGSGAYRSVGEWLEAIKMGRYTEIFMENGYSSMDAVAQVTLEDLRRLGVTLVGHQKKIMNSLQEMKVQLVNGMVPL

As for `O=C(Nc1cccc(Nc2nccc(Nc3cccc(C(F)(F)F)c3)n2)c1)C1CC1`, the residual activity stood at 47% in assay [1]; 102% in assay [2]; 92% in assay [3]; 99% in assay [4]; 80% in assay [5]; 81% in assay [6]. The residual activity worked out at 43% in assay [7], 97% in assay [8], 67% in assay [9] and 62% in assay [10].
